# The supplement of paper PMC3334620
# Whole data set: some 33,000 sequences, median “E-score (-0.5 to 0.5)” near -0.012, cut for the highest 2% near 0.27. Shown is part of a subset that was picked to be rich in the highest values.
# Molecular target: T1, Vhr1 (UniProt P40522)
# T1 sequence: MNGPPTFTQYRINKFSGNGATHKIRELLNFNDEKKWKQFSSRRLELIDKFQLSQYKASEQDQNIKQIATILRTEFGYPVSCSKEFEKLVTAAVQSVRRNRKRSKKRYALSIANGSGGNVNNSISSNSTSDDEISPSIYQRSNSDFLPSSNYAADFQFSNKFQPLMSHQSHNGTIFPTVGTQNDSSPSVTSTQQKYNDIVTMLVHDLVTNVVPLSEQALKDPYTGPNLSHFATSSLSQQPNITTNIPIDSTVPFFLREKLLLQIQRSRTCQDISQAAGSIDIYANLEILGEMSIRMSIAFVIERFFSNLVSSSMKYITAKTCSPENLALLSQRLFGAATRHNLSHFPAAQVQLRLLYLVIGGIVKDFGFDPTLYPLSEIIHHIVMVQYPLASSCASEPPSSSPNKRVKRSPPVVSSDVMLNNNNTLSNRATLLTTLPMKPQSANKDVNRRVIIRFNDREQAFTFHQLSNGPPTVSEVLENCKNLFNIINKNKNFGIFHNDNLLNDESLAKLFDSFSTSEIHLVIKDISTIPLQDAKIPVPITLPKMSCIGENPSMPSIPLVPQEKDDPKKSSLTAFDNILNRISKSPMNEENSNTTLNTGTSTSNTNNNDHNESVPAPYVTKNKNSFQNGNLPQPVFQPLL
# Experiment: PBM E-score (8-mer binding enrichment) (E-score (-0.5 to 0.5)); higher = stronger / more preferred TF binding
# Conditions: protein concentration: 200 nM; construct: GST-full length
# In short: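 Bound GST-tagged yeast transcription factors, applied at about 100-200 nM to double-stranded universal all-10-mer Agilent arrays, were detected with fluorescent anti-GST. Scans were normalised with masliner. A modified Wilcoxon-Mann-Whitney statistic, the E-score, was assigned to each ungapped eight-base word pooled with its reverse complement by the Universal PBM Analysis Suite.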
row,Sequence,PBM E-score
1,TCTTAACA,-0.0919
2,CCAATGAA,-0.18
3,CCCGCCGC,0.36
4,GACTCCTA,0.384
5,ACGGTCAT,0.156
6,AGCGGGGA,-0.0182
7,ACTACTAA,0.0623
8,CGGAATCC,0.0628
9,AGCCGTCA,-0.0405
10,ACAGCACG,0.118
11,ACTCTTAA,-0.233
12,AGACTCAT,0.353
13,ACTACCAA,0.163
14,AGTCGAGA,0.0118
15,AAGAGTTG,-0.154
16,ACTCTTAC,0.163
17,GCCCACCC,0.284
18,GGTCGACC,0.32
19,AGAAAATG,-0.163
20,ACCGGACG,0.283
21,ATCCAAGC,0.0358
22,GGGAATGA,0.169
23,ATTGATTG,0.0691

row,Sequence,PBM E-score
1,GAGAAAGA,-0.167
2,GCACTACC,-0.0106
3,CTGATTTA,0.00054
4,TGCACGCA,-0.0577
5,AAAGATTT,-0.134
6,GTGCGAAC,-0.037
7,ATTCGGTG,0.106
8,AATAGGCA,0.0547
9,CAGTCACA,0.348
10,AGGCTTCC,-0.119
11,CGTCCTAG,-0.181
12,AATGCTGA,0.027
13,GATACATC,0.224
14,ACACAGCG,0.312
15,GCACTGCC,-0.039
16,ATCAGTCA,0.306
17,GGTCAGGA,0.0179
18,CATAGAAA,0.102
19,GACTACTA,0.328
20,CTCGATTA,0.216
21,CCACACAG,0.165
22,AGTGAGAC,0.0195
23,CATGGACC,-0.0938

row,Sequence,PBM E-score
1,CATCATGG,0.152
2,CCTGAGGA,-0.0328
3,CATGACAA,0.0092
4,GACTCAAA,0.266
5,TCAATTGA,-0.0329
6,AGGTTGAA,-0.127
7,AGTATGAC,0.311
8,GGTGGGGA,0.378
9,TGATTCCA,0.364
10,ATAACTCG,0.0214
11,ACACAGCT,0.127
12,ACCCACCT,0.0548
13,ACTCGCCT,0.0445
14,AATTAGTA,0.146
15,GGCAGTGA,0.0755
16,CCTCACGC,0.0696
17,CCGAGTAG,0.1
18,AGTGTACG,0.163
19,AAGGGGCG,-0.0512
20,ACATGCCA,0.0538
21,AAATCAGA,0.0175
22,AGTCACCG,0.418
23,CCAAGTCG,0.00863

row,Sequence,PBM E-score
1,TAGTCGCA,0.309
2,AAGACTCT,0.209
3,CCGCAGTC,0.274
4,CTCACGCC,0.239
5,ATTCATGG,0.21
6,GGACTATA,0.0737
7,CATAATCG,0.0927
8,GTCATGAA,0.257
9,GACTTGTA,0.0565
10,GGACTAAA,-0.248
11,ATCATTAA,0.0987
12,AGTCAACT,0.144
13,GATCATCC,0.141
14,AACCGCCC,0.0139
15,CCCAATCG,-0.00353
16,CCGTGTTC,0.271
17,GACTACAC,0.315
18,ACATAGAT,-0.0848
19,CCGACTTA,-0.0517
20,GCAGATTA,0.0608
21,AATCATCT,0.185
22,CCCCCAGC,-0.15
23,GCAGAACA,0.091

row,Sequence,PBM E-score
1,CATCCGAG,0.15
2,ACACAGCC,0.232
3,ACTCAGTA,0.281
4,GGTCAGCA,0.15
5,GGGATTCA,0.134
6,CCCCTCCC,0.171
7,ACGTTATG,-0.0459
8,ACCGCGGC,0.0296
9,CGTCAGTA,0.02
10,CTAGTGGA,-0.162
11,CCTCCCCA,0.28
12,GCTGAGCC,0.28
13,ATCACTGA,0.136
14,CGAAGTGC,-0.107
15,ACTCCCTC,0.0377
16,CTGATTCA,0.341
17,CTCACGCA,0.29
18,GTGCAAAC,-0.0932
19,GTGGGTAA,0.138
20,CATGATAA,0.108
21,CAACAACA,0.234
22,GCTCATAA,0.0821
23,CTTCTTAC,-0.221

row,Sequence,PBM E-score
1,GATGATTA,0.337
2,AAAATAAT,0.0747
3,ATGAAGCG,-0.136
4,CCGATCAC,0.0847
5,CAAGACTA,-0.0514
6,AGTCACAA,0.391
7,AGTGATAC,0.237
8,CGACTACC,0.22
9,CACTAGAC,0.0875
10,ACGACTAT,0.195
11,CCAGGACA,-0.0732
12,CATGTTGA,0.278
13,AACCCACC,0.313
14,TACCGTCA,-0.0775
15,ACTCCCAA,0.112
16,ATGGATCC,0.144
17,CGGCAGCA,-0.0628
18,CACTGATA,0.0775
19,ACTAGTCA,0.292
